From PubChem BioAssay
The source made the active and inactive calls.

Assays:
Albumin (Bos taurus) = Albumin (Bos taurus) (UniProt P02769); test: compounds binding labelled BSA control protein – biochemical, small-molecule microarray, Alexa647 label, 635/667 nm fluorescence, artefact control for SMM control protein annotation, profiling panel (AID 1118); conditions: BSA-A647 binding, fluorescence 635 nm, higher = more signal;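 also: score merges 667 nm emission intensity and signal-to-noise per printed compound spot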
Albumin (Bos taurus), sequence (P02769 whole entry, looked up): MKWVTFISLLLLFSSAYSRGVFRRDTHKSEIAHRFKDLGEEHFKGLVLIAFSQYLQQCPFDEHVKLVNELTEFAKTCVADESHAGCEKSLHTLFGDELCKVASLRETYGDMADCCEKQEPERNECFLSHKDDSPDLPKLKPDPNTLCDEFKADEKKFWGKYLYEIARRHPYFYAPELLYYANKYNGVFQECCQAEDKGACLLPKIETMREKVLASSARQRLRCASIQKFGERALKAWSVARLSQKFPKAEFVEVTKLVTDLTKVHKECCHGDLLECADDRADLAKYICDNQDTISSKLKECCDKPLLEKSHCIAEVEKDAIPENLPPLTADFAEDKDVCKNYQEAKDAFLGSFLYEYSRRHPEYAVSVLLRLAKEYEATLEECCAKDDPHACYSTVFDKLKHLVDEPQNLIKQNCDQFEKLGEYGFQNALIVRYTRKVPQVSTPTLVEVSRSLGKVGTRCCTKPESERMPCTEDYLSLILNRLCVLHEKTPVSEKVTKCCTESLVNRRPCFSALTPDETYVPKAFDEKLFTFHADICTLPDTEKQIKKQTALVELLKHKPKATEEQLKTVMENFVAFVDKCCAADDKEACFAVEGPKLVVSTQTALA

[1] = probe aXIP binding to arrayed compounds – biochemical, NeuroSMM set, 635/667 nm fluorescence, primary screen (AID 1119); conditions: small-molecule microarray, higher = more signal, called active from +8 up or from −8 down;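 also: probe is the protein aXip251-270 applied at 1 µg/mL to compound-printed slides; binding of probe to printed compounds measured as 667 nm fluorescence plus signal to noise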
[2] = probe aNOTCH3 binding on compound microarray – biochemical, small-molecule microarray, 635/667 nm fluorescence, primary screen (AID 1120); conditions: higher = more signal;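 also: probe is a biotin-tagged antibody raised against NOTCH3 rather than NOTCH3 protein; score merges spot fluorescence near 667 nm with spot signal to noise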
[3] = probe aNOTCH2 binding on compound microarray – biochemical, small-molecule microarray, 635/667 nm fluorescence, primary screen (AID 1121); conditions: higher = more signal;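 also: score merges feature fluorescence read at 667 nm with its signal to noise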
[4] = target: Carbonic anhydrase 2 (Homo sapiens) (UniProt P00918); test: compounds binding carbonic anhydrase 2 – biochemical, small-molecule microarray, Alexa647-labelled CAII, profiling panel (AID 1122); conditions: CAII-A647 binding fluorescence, higher = more signal
[5] = COS7 lysate on small-molecule microarray, probe aHis, 635 nm (AID 1123); conditions: COS7 cell lysate, fluorescence, higher = more signal;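 also: z-score combines 667nm fluorescence intensity with signal-to-noise per printed compound spot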
[6] = probe aLAP1 signal on lysate-treated microarray – cell lysate, small-molecule microarray, COS7 lysate, primary screen (AID 1124); conditions: probe aLAP1, fluorescence, higher = more signal;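 also: lysate comes from COS7 cells expressing LAP1 and is applied at 0.3 µg/mL; score merges spot fluorescence near 667 nm with signal-to-noise over triplicate slides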
Sam68 (KHDRBS1) = test: compounds binding KHDRBS1 protein – biochemical, small-molecule microarray, 635 nm fluorescence, primary screen (AID 1125); conditions: higher = more signal;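 also: score merges 667 nm channel intensity with signal to noise over triplicate slides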
[7] = test system: Chordin-like protein 2 (CHRDL2); test: compounds binding chordin-like 2 – biochemical, small-molecule microarray, 635 nm fluorescence, primary screen (AID 1126); conditions: fluorescence 635 nm, higher = more signal;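 also: printed compound slides probed with Chrdl2 protein at 4 µg/mL for 1 h at 4 C; score merges 667 nm emission intensity with signal to noise over three replicate slides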
[8] = target: Concanavalin-A (Canavalia ensiformis) (UniProt P02866); test: compounds binding concanavalin A lectin – biochemical, small-molecule microarray, Alexa647 label, 635 nm, artefact control for SMM control protein annotation, primary screen (AID 1127); conditions: ConA-A647 binding fluorescence, higher = more signal;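 also: z combines 667 nm emission intensity with signal-to-noise across three replicate slides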
Concanavalin-A (Canavalia ensiformis), sequence (P02866 whole entry, looked up): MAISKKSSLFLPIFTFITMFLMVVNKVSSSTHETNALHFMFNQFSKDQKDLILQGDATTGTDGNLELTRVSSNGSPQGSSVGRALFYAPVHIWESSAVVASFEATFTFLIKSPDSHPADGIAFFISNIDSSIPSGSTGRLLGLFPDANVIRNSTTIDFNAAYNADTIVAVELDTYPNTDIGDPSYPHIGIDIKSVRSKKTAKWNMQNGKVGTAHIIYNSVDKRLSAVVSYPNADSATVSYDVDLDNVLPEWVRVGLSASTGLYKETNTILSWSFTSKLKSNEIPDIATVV

[9] = compounds binding Alexa647 anti-His antibody – biochemical, small-molecule microarray, 635 nm fluorescence, artefact control for SMM control protein annotation, primary screen (AID 1128); conditions: higher = more signal;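 also: score merges feature fluorescence with signal-to-noise for each printed compound spot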
[10] = test system: Human papillomavirus type 1a E7 protein (residues 1-88); test: HPV1a E7 small-molecule binders, primary screen, biochemical, small-molecule microarray, residues 1-88, 635 nm (AID 1129); conditions: small-molecule microarray binding, fluorescence 635 nm; higher = more signal
[11] = target: Focal adhesion kinase 1 (Homo sapiens) (UniProt Q05397); test: PTK2 protein binding on printed compound slides – biochemical, small-molecule microarray, 635/667 nm fluorescence, BSA, DTT, primary screen (AID 1130); conditions: 635 nm fluorescence, higher = more signal;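 also: composite of spot emission at 667 nm and signal to noise over triplicate slides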
Focal adhesion kinase 1 (Homo sapiens), sequence (Q05397 whole entry, looked up): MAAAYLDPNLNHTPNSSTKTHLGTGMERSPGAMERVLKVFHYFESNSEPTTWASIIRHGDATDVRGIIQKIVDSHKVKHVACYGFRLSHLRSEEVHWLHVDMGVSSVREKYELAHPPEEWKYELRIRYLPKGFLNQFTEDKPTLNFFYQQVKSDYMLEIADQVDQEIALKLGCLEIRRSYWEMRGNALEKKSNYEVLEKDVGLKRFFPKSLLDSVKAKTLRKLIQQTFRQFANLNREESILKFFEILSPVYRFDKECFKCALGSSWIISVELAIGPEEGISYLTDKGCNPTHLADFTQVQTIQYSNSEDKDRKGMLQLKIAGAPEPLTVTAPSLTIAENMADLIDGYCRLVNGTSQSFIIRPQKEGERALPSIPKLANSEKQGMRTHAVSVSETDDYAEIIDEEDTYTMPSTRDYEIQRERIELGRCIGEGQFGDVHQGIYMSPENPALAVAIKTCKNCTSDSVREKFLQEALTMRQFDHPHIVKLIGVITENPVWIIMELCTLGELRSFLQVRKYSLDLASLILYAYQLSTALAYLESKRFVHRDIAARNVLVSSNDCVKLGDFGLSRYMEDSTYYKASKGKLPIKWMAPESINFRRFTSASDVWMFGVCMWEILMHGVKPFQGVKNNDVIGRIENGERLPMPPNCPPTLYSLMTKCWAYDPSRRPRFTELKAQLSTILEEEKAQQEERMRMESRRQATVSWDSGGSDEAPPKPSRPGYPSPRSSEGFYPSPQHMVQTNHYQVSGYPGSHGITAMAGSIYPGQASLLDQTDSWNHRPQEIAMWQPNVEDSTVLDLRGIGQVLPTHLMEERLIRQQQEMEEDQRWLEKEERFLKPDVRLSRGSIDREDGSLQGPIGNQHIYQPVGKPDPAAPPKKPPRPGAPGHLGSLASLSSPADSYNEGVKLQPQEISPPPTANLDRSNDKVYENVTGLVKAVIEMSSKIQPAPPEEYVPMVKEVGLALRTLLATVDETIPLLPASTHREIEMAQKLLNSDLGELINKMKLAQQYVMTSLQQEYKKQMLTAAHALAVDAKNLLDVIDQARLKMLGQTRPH

[12] = test system: Fibrinogen (Alexa647-labelled); test: Alexa647-fibrinogen binding to printed small molecules – biochemical, small-molecule microarray, 635/667 nm fluorescence, artefact control for SMM control-protein annotation, profiling panel (AID 1131); conditions: fibrinogen-A647 binding fluorescence, higher = more signal;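 also: z-score merges 667 nm fluorescence with per-spot signal-to-noise over triplicate slides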
[13] = target: Follistatin (Homo sapiens) (UniProt P19883); test: FST protein binding to printed compounds – biochemical, small-molecule microarray, 635/667 nm fluorescence, primary screen (AID 1132); conditions: 635 nm fluorescence, higher = more signal
Follistatin (Homo sapiens), sequence (P19883 whole entry, looked up): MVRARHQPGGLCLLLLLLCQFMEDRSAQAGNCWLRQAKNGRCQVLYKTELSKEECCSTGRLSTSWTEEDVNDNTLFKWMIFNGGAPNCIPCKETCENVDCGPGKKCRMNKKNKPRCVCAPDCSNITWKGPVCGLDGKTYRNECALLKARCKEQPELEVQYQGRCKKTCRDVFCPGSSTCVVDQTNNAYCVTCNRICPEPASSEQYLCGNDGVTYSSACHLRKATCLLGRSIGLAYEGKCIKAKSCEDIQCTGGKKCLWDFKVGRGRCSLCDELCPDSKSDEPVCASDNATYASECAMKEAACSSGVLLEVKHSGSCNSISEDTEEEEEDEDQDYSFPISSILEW

[14] = target: Fibroblast growth factor 2 (Homo sapiens) (UniProt P09038); test: basic fibroblast growth factor binding to printed compounds – biochemical, small-molecule microarray, 635/667 nm fluorescence, primary screen (AID 1133); conditions: FGF2, fluorescence 635/667, higher = more signal
Fibroblast growth factor 2 (Homo sapiens), sequence (P09038 whole entry, looked up): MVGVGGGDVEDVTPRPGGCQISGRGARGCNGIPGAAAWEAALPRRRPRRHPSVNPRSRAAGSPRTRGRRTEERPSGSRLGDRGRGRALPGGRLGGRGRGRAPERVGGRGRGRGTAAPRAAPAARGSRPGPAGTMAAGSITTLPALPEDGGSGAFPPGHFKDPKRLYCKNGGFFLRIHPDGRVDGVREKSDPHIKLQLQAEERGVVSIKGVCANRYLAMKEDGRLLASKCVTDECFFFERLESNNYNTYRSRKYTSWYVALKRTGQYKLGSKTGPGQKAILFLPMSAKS

[15] = JC-1 mitochondrial potential readout, lung cancer cells – cell-based, A549, JC-1 fluorescence, basal, 24 h, 100 nL, profiling panel (AID 1138); conditions: higher = more signal;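 also: A549 lung adenocarcinoma cells under basal conditions with no added stimulus; test concentration not given here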
Lefty1 = Lefty1 protein binding to printed compounds – biochemical, small-molecule microarray, 635/667 nm fluorescence, primary screen (AID 1139); conditions: fluorescence 635/667, higher = more signal
[16] = test system: wheat germ agglutinin (Triticum aestivum), Alexa647-labelled; test: Alexa647-WGA lectin binding to printed small molecules – biochemical, small-molecule microarray, 635/667 nm fluorescence, artefact control for SMM control-protein annotation, profiling panel (AID 1140); conditions: WGA-A647 binding, 635 nm fluorescence, higher = more signal;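 also: score merges 667 nm feature emission with signal to noise over triplicate slides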
[17] = target: Luciferin 4-monooxygenase (Photinus pyralis) (UniProt P08659); test: inhibition of purified Photinus pyralis luciferase – biochemical, luminescence, purified enzyme, 2006 set, primary screen (AID 1141); conditions: purified firefly luciferase, SteadyGlo luminescence, 30 min; higher = more signal, called active from +8 up or from −8 down;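 also: cell-free assay with purified firefly luciferase at 100 ng per well in PBS; test concentration not given here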
Luciferin 4-monooxygenase (Photinus pyralis), sequence (P08659 whole entry, looked up): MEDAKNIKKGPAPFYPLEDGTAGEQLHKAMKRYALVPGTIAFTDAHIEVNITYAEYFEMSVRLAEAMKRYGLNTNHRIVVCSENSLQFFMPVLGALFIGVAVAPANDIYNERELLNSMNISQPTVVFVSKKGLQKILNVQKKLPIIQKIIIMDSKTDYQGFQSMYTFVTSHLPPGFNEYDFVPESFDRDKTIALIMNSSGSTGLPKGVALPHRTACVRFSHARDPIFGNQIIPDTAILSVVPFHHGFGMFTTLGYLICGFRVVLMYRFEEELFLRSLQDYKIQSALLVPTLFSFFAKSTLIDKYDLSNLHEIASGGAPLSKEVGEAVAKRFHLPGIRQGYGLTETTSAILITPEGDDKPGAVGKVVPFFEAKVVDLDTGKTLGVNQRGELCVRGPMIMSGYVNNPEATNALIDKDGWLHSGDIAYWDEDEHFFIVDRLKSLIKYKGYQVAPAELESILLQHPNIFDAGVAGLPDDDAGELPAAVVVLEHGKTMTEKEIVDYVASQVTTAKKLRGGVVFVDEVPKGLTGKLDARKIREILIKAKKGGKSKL

Row | Compound | composite z-score (Albumin (Bos taurus)) | composite Z-score [1] | composite z-score [2] | composite z-score [3] | composite z-score [4] | composite z-score [5] | composite z-score [6] | composite z-score (Sam68 (KHDRBS1)) | composite z-score [7] | composite z-score [8] | composite z-score [9] | composite z-score [10] | composite z-score [11] | composite z-score [12] | composite z-score [13] | composite z-score [14] | z-score [15] | composite z-score (Lefty1) | composite z-score [16] | z-score [17]
1 | COC(=O)C(CC#Cc1ccc2c(c1)[C@]1(C(=O)N2)[C@H](C(=O)NC[C@H](O)c2ccccc2)[C@H]2C(=O)O[C@H](c3ccccc3)[C@H](c3ccccc3)N2[C@@H]1c1ccccc1OCCO)C(=O)OC | -0.119 | -0.154 (inactive) | 0.0779 | -0.115 | 0.376 | 2.14 | 0.298 | 1.25 | 0.557 | 1.01 | 2.68 | 1.23 | 0.289 | 0.478 | 1.25 | 1.56 | -0.693 | 0.221 | 1.09 | 0.742 (inactive)
2 | C[N+](C)(C)CCCC[C@@H]1NC(=O)[C@@H]2C[C@H](C(=O)NCc3ccc(F)cc3)[C@H](c3ccc(O)cc3)N2C1=O | -0.635 | -0.43 (inactive) | -0.307 | -0.0662 | 0.413 | 0.933 | 0.873 | -0.636 | 0.189 | 0.607 | 0.928 | -0.321 | 0.951 | -0.965 | 1.34 | 1.6 | 0.526 | 0.0338 | -0.3 | -0.41 (inactive)
3 | NC(=O)NCC#Cc1ccc2c(c1)[C@]1(C(=O)N2)[C@H](c2ccc(OCCO)cc2)N2[C@H](c3ccccc3)[C@H](c3ccccc3)OC(=O)[C@H]2[C@@H]1C(=O)NC[C@H](O)c1ccccc1 | 0.335 | 0.691 (inactive) | 0.0237 | -0.147 | 0.428 | 0.485 | -0.146 | -0.449 | 0.0046 | 1.03 | -0.454 | 0.542 | 0.115 | 0.879 | 1.25 | -0.0515 | -1.08 | 0.395 | 0.259 | 0.409 (inactive)
4 | CC(C)C[C@H]1NC(=O)C([C@@H](C)OCc2ccccc2)NC(=O)[C@@]23C(=O)N[C@@H](Cc4ccccc4)C2[C@H](C)[C@@]2(C)O[C@H]2C3/C=C/C/C=C\CNC1=O (stereo not given in full) | 0.616 | 0.0578 (inactive) | 0.2 | -0.0148 | 0.412 | 1.51 | 0.653 | 1.3 | 0.736 | 0.234 | 1.42 | 1 | 0.231 | 0.504 | 1.24 | 0.434 | 0.487 | 1.01 | 0.999 | -0.53 (inactive)
5 | CC(C)(C)N1CC=CC23O[C@@H]4C=CCCOC(=O)C4[C@H]2C(=O)N(CCCCCCO)[C@@H]3C1=O (stereo not given in full) | -0.188 | -0.192 (inactive) | -0.0716 | -0.124 | 0.834 | -0.0431 | 0.0582 | 0.28 | -1.29 | -0.202 | 0.129 | 0.11 | -0.385 | -0.959 | -0.327 | -1.16 | 0.223 | -0.0747 | -1.2 | -0.876 (inactive)
6 | CCCNC(=O)[C@@]1(c2ccc([N+](=O)[O-])cc2)CC(=O)N(C(C)C)[C@@H]1c1ccc(CO)cc1 | 0.667 | -0.0527 (inactive) | -0.344 | -0.0876 | 0.801 | 1.7 | 0.188 | -0.626 | -1.54 | -0.536 | 0.736 | 0.143 | 0.856 | -1.19 | -0.742 | -0.914 | -0.837 | -0.844 | 1.19 | -0.113 (inactive)
7 | COCCCNC(=O)[C@@]1(CCC(=O)OC(C)(C)C)COC(c2ccc(OCCCO)cc2)=N1 | 0.483 | 0.507 (inactive) | 0.133 | -0.0485 | 0.619 | 3 | 0.504 | 1.28 | -0.42 | 0.286 | 0.839 | 1.27 | 0.403 | 1.04 | 0.636 | 0.502 | -0.274 | -0.322 | 0.386 | 0.75 (inactive)
8 | COC(=O)[C@@]1(Cc2ccc(OC)cc2)[C@H]2c3cc(C(=O)N4CCCC4)n(Cc4ccc(C(F)(F)F)nc4)c3C[C@H]2CN1C(=O)c1ccccc1 | 0.948 | -0.325 (inactive) | 0.361 | 0.0224 | 0.737 | 0.297 | 0.511 | 0.524 | -0.249 | -0.308 | 1.4 | 1.22 | 1.14 | 0.683 | 0.0995 | -0.342 | 0.939 | 0.087 | 0.902 | -7.63 (inactive)
9 | CCOC(=O)C1=CC[C@@H](c2ccccc2)N(S(=O)(=O)c2ccc(C)cc2)[C@H]1c1ccccc1I | 0.856 | 0.008 (inactive) | 1.02 | -0.0226 | 0.649 | 0.842 | 0.748 | 0.875 | -0.131 | 1.01 | 1.5 | 1.21 | 0.475 | 0.995 | 0.923 | 0.184 | 1.27 | -0.163 | 1.01 | 1.55 (inactive)
10 | O=C1C[C@@](C(=O)O)(c2ccc([N+](=O)[O-])cc2)[C@@H](c2ccc(CO)cc2)N1C1CCCCC1 | 0.88 | 0.628 (inactive) | 0.204 | -0.0029 | 0.508 | 2.02 | 0.281 | 1.34 | 0.0583 | 1.05 | 1.82 | 1.23 | 0.54 | 0.953 | 1.01 | 0.26 | 0.57 | 0.312 | 0.92 | -1.81 (inactive)
11 | COC(=O)[C@H](Cc1ccc(O)cc1)N[C@@H](/C=C/C1CC1)[C@H](O)Cc1ccccc1 | -0.394 | -0.414 (inactive) | -0.127 | -0.172 | -0.231 | -0.635 | -0.125 | 0.0476 | 0.202 | -0.407 | 0.257 | -0.506 | -0.408 | -0.785 | 0.156 | 0.0843 | 0.091 | 0.389 | -0.185 | 0.209 (inactive)
